From PubChem BioAssay (NCATS) come the findings set out here.

Structures are written as SMILES. Inconclusive results are not listed. A call without a number means that no potency is given here. Activity calls are given as the source filed them. Calls follow the shape of the dose curve; as a rule, active = well fitted inhibition curve with a large enough effect; inconclusive = small, poorly fitted or top-dose-only effect; inactive = flat fitted curve, though single readings scatter. Square brackets hold non-standard residues; d marks the D form. Peptide text beside a SMILES is read from it. ξ: configuration not given here. ξPhe(βξ-Me) = CC(c1ccccc1)C(N)C(=O)O; GABA = NCCCC(=O)O

This assay addresses Aldehyde dehydrogenase, mitochondrial (Homo sapiens) (UniProt P05091). Briefly: qHTS for Inhibitors of the Aldehyde Dehydrogenase Family (ALDH2) Primary screen (AID 2061308). Also: nearly all actives have a fitted effect of over 55% in size. Conditions: ALDH2 enzyme inhibition qHTS, 1536-well; series mostly up to 56 µM.
On to `C#C[C@]1(OC(C)=O)CC[C@H]2[C@@H]3CCC4=C[C@@H](OC(C)=O)CC[C@@H]4[C@H]3CC[C@@]21C`, for which the Potency entry was “inactive”.
The same measure, in the same setting: as for `CC1(C)CC2C(C1)C1(C)CCC13OC3(CO)C2O` (stereo not given), the entry is “inactive”; as for `O=C(O)Cc1ccccc1Oc1ccc(Cl)cc1Cl`, “inactive”.
`C=C[C@H]1[C@H](O[C@@H]2O[C@H](CO)[C@@H](O)[C@H](O)[C@H]2O)OC=C(C(=O)OC)[C@H]1C[C@@H]1N[C@H](C(=O)O)Cc2c1[nH]c1ccccc21`: the Potency entry is “inactive”.
Same read-out and setting: as for `CC(C(=O)O)c1ccc(/C=C2\CCCCC2=O)cc1` (stereo not given), the entry is “inactive”; as for `C=C1C(=O)O[C@@H]2[C@H]1[C@H](O)C[C@]1(C)[C@@H](O)CC=C(C)[C@@H]21`, “inactive”; as for `CC1CCC2(OC1)OC1CC3C4CC=C5CC(O)CC(O[C@@H]6OC[C@@H](O)[C@H](O)[C@H]6O)C5(C)C4CCC3(C)C1(O)C2C` (stereo not given in full), “inactive”.
Same read-out and setting: as for `CC(=O)N[C@H]1CCN(c2ccc(C3=NOC(CN[S+](=O)([O-])C(C)C)C3)cc2F)C1` (stereo not given in full), the entry is “inactive”; as for `C=C1C(=O)O[C@@H]2[C@H]3C(C)=CC(=O)C3=C(C)[C@@H](OC(=O)/C(C)=C\C)[C@H](O)[C@@H]12`, “inactive”.
The same measure, in the same setting: as for `C[C@H]1[C@H](C)CC[C@]2(C(=O)O)CC[C@]3(C(=O)O)C(=CCC4[C@@]5(C)CC[C@H](O[C@@H]6O[C@@H](C)[C@H](O)[C@@H](O)[C@H]6O)C(C)(C)C5CC[C@]43C)[C@H]12` (stereo not given in full), the entry is “inactive”.
In the case of `C=C(C(=O)O)C1CC(O)C2(C)CCCC(C)(O)C2C1` (stereo not given), the Potency entry was “inactive”.
On the same count and under the same terms, for `CC1=CC(=O)OC(C)(CC(C)(O)C(=O)O)C1` (stereo not given) the value was “inactive”.
The same measure, in the same setting: as for `CC1CCC2C(C(=O)O)=CC3CC(C)(C)CC132` (stereo not given), the entry is “inactive”.
On the same count and under the same terms, for `COCC(c1ccc(C(F)(F)F)cc1)N1CCN(C2(C)CCN(C(=O)c3c(C)ncnc3C)CC2)CC1C` (stereo not given) the value was “inactive”; for `NC(=O)[C@H]1CCCCc2c1[nH]c1ccc(Cl)cc21`, “inactive”; for `CC1NC(=O)CCCNC(=O)C(Cc2c[nH]c3ccccc23)NC(=O)C(C)NC(=O)C(C(C)C)NC(=O)C(C(C)c2ccccc2)NC(=O)C(C(C)C)NC1=O` (stereo not drawn) (cyclo([GABA]AV[ξPhe(βξ-Me)]VAW); configuration not given here), “inactive”.
Turning to `C/C(=C\CCC(C)(O)c1ccc(C)cc1)C(=O)O` (stereo not given), the Potency result was “inactive”.
Consider `CC1(C)CCC2(C(=O)OC3OCC(O)C(O)C3O)CCC3(C)C(=CCC4C5(C)CC(O)C(OC6OC(COC7OCC(O)C(O)C7O)C(O)C(O)C6O)C(C)(C)C5CCC43C)C2C1` (stereo not given), for which the Potency result was “inactive”.
As to `C=C1C[C@@]23CCC4[C@@](C)(CCC[C@@]4(C)C(=O)OC)C2CC[C@@H]1C3` (stereo not given in full), the Potency entry was “inactive”.
The same measure, in the same setting: for `C=C(C)C1CCC2(C(=O)O)CCC3(C(=O)O)C(CCC4C5(C)CCC(O)C(C)(C(=O)O)C5CCC43C)C12` (stereo not given) the value was “inactive”; for `CC1=C(C)C(=O)OC(C(C)C2C(O)CC3C4C5OC5C5(O)CC(OC6OC(CO)C(OC7OC(C)C(O)C(O)C7O)C(O)C6O)CC(O)C5(C)C4CCC32C)C1` (stereo not given), “inactive”.
Take `CC1CC(C(O)C(C)(C)O)OC2CC3(C)C4(C)CCC5C(C)(C)C(=O)CCC5(C)C4CCC3(O)C12O` (stereo not given): the Potency entry is “inactive”.
As for `CC1OC(O[C@@H]2[C@H](O)[C@@H](OC3OC(CO)C(O)C(O)C3O)[C@H](OC(=O)[C@]34CCC(C)(C)C[C@H]3C3=CCC5[C@@]6(C)CC[C@H](O[C@@H]7O[C@H](C(=O)O)[C@@H](O)[C@H](O[C@@H]8OC[C@@H](O)[C@H](O)[C@H]8O)[C@H]7O[C@@H]7O[C@H](CO)[C@H](O)[C@H](O)[C@H]7O)[C@@](C)(C=O)C6CC[C@@]5(C)[C@]3(C)C[C@H]4O)O[C@@H]2C)C(O)C(O)C1OC1OCC(O)C(O)C1O` (stereo not given in full), the activity change, negative = inhibition is 2.11% [at 11.2 µM] (inactive).
Take `C/C(=C\C(=O)C(C)C1CCC2C3=C(CCC21C)C1(C)CCC(=O)C(C)(C)C1(O)CC3)C(C)(C)O` (stereo not given): the Potency entry is “inactive”.
For `CC(C)=C1C[C@@]2(C)C(=CC1=O)CC[C@@H](OC(=O)/C(C)=C/CO)[C@@H]2C`, the Potency entry was “inactive”.
Regarding `C=C1C(=O)O[C@@H]2C[C@]3(C)[C@@H](CCC(C)=O)[C@@H]3C[C@H]12`, the Potency entry is “inactive”.
With `COC(=O)C[C@H]1C(C)(C)[C@H](OC(=O)C(C)C)[C@@]2(O)C(=O)[C@]1(C)C1CC[C@]3(C)C(CC(=O)O[C@H]3c3ccoc3)[C@]13O[C@@H]32` (stereo not given in full), the Potency entry was “inactive”.
The same measure, in the same setting: for `CC(C(=O)Nc1cc(C#N)ccc1CCCC(=O)O)c1ccc(F)c2ccccc12` (stereo not given) the value was “inactive”; for `C/C(=C\CCC1(C)C2CC3C(C2)C31C)C(=O)O` (stereo not given), “inactive”.
Turning to `CCC(C)/C=C(C)/C=C/C1=CC2=C(Cl)C(=O)C(C)(OC(C)=O)C(=O)C2=CN1C1CCCCN(C(CCC(N)=O)C(=O)O)C1=O` (stereo not given), the Potency result is “inactive”.
The same measure, in the same setting: as for `Cc1ccc(N2CCN(S(=O)(=O)N3CCCCC3)CC2)c(C)c1`, the entry is “inactive”.
`CCC(C)C1NC(=O)C(Cc2ccccc2)NC(=O)C(CCCCCC(=O)C(O)CO)NC(=O)C2CCCCN2C1=O` (stereo not given): the Potency result is “inactive”.
With `COc1ccc(C2(O)CCC(N3CC[C@@H](NC(=O)CNC(=O)c4cccc(C(F)(F)F)c4)C3)CC2)cn1` (stereo not given in full), the Potency entry was “inactive”.
Turning to `CC(C)=CCCC1(C)C=Cc2c(c(C)cc3c2[nH]c2ccccc23)O1` (stereo not given), the Potency result was “inactive”.
The same measure, in the same setting: for `CC(=O)c1c(O)cc2c(c1C)C(=O)CC(O)C2` (stereo not given) the value was “inactive”; for `CC(O)C(C)n1ncn(-c2ccc(N3CCN(c4ccc(OCC5COC(Cn6cncn6)(c6ccc(Cl)cc6Cl)O5)cc4)CC3)cc2)c1=O` (stereo not given), “inactive”; for `CC1(C)CC[C@]2(C(=O)O[C@@H]3O[C@H](CO)[C@@H](O)[C@H](O)[C@H]3O)CC[C@]3(C)C(=CCC4[C@@]5(C)C[C@H](O)[C@H](O[C@@H]6OC[C@@H](O)[C@H](O)[C@H]6O)[C@@](C)(CO)C5CC[C@]43C)C2C1` (stereo not given in full), “inactive”.
For the molecule `CC(C)=CCC[C@](C)(O)[C@H]1CC[C@]2(C)[C@@H]1[C@H](O)CC1[C@@]3(C)CC[C@H](O)C(C)(C)C3[C@@H](O[C@@H]3O[C@H](CO)[C@@H](O)[C@H](O)[C@H]3O[C@@H]3OC[C@@H](O)[C@H](O)[C@H]3O)C[C@]12C` (stereo not given in full), the Potency result was “inactive”.
Still for that read-out and setting: as for `CC#C[C@@H](CC(=O)O)c1ccc(OCc2ccc(CN3CCC4(C=Cc5ccccc54)CC3)s2)cc1`, the entry is “inactive”.
As for `COC(=O)c1cc(OC)cc(OC)c1C(=O)c1c(OC)cc2c(c1O)C1CCCC(C)(O2)O1` (stereo not given), the Potency result is “inactive”.
